For five compounds, normalized growth results are on record in PubChem BioAssay AID1159580 (chemical genetic matrix, 2015).

The whole screen tested about 5,500 compounds, of which about 2,000 (36%) were called active. Inconclusive results (about 18%) are left out. The list shows a part of the results. Values without a mark were called inactive. Cut-off read from the data, not from the text of the source: active = normalized growth mostly below about 0.91 (no sharp cut-off); inconclusive = no clear call, values can overlap the other calls; inactive = mostly above about 0.92.

A short description of the experiment: chemical genetic growth profiling, strain panel (AID 1159580).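 Note: tested at 20 µM; growth read once vehicle control cultures reached saturation at 30 °C; 1 = growth at the plate median or of vehicle wells; lower values mean less growth of the strain.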 To be noted: S. cerevisiae deletion strains, growth OD.
Setting [1] is: locus YAL013W, strain DEP1, stronger effect = lower value.
The mark [2] stands for this setting: locus YAL040C, strain CLN3, stronger effect = lower value.
Where [3] appears, read: locus YCL061C, strain MRC1 (second series), stronger effect = lower value.
Setting [4] is: locus YDR363W, strain ESC2, stronger effect = lower value.
[5] abbreviates: locus YER002W, strain NOP16, stronger effect = lower value.
[6] abbreviates: locus YGR078C, strain PAC10, stronger effect = lower value.
[7] abbreviates: locus YGR229C, strain SMI1, stronger effect = lower value.
Setting [8] is: locus YNL153C, strain GIM3, stronger effect = lower value.
[9] abbreviates: locus YNL175C, strain NOP13, stronger effect = lower value.
The mark [10] stands for this setting: locus YNL197C, strain WHI3, stronger effect = lower value.
The mark [11] stands for this setting: locus YNL224C, strain SQS1, stronger effect = lower value.
The mark [12] stands for this setting: locus YOR083W, strain WHI5 (second series), stronger effect = lower value.
Setting [13] is: locus YDR150W, strain NUM1, stronger effect = lower value.
Setting [14] is: locus YMR263W, strain SAP30, stronger effect = lower value.
Setting [15] is: locus YPL055C, strain LGE1, stronger effect = lower value.
Where [16] appears, read: locus YHR030C, strain SLT2, stronger effect = lower value.
Where [17] appears, read: locus YJR075W, strain HOC1, stronger effect = lower value.
[18] abbreviates: locus YPL241C, strain CIN2, stronger effect = lower value.

Take `Cc1cccc(C)c1NC(=O)C[N+](C)(C)C`: the normalized growth by setting is: under setting [1], 1.03; under setting [2], 0.995; under setting [3], 1; under setting [4], 1.01; under setting [5], 1.01; under setting [6], 0.984. For the same compound, the normalized growth is, setting by setting: under setting [7], 1; under setting [8], 1.01; under setting [9], 0.993; under setting [10], 0.989; under setting [11], 1.01; under setting [12], 1.02.
Turning to `CC[N+](CC)(CC)CC(=O)Nc1c(C)cccc1C`, the normalized growth was 0.958 under setting [2]; 0.999 under setting [3]; 1 under setting [13]; 1.02 under setting [4]; 1.01 under setting [5]; 1.02 under setting [6]. Further, the normalized growth is 1 under setting [7]; 1 under setting [14]; 1.01 (locus YNL128W, strain TEP1, stronger effect = lower value); 0.995 under setting [8]; 1 under setting [9]; 1.01 under setting [10]. Further, the normalized growth is 0.999 under setting [11], 0.999 under setting [12] and 1.01 under setting [15].
On to `CC[N+](CC)(CC(=O)Nc1c(C)cccc1C)Cc1ccccc1`, for which the normalized growth was 0.962 under setting [16]; 0.878 (locus YHR079C, strain IRE1, stronger effect = lower value); 0.916 (locus YJL095W, strain BCK1, stronger effect = lower value); 0.897 (locus YJR066W, strain TOR1, stronger effect = lower value); 0.814 (active) (locus YLR113W, strain HOG1, stronger effect = lower value); 0.851 (locus YNL183C, strain NPR1, stronger effect = lower value). Also, the normalized growth reads like this: (locus YOR231W, strain MKK1, stronger effect = lower value) 0.899; (locus YPL256C, strain CLN2, stronger effect = lower value) 0.868.
Take `CN1C2CCC1CC(=NO)C2`: the normalized growth reads like this: under setting [1], 0.993; (locus YBR229C, strain ROT2, stronger effect = lower value) 0.982; (locus YDL101C, strain DUN1, stronger effect = lower value) 1.02; under setting [13], 0.991; (locus YEL061C, strain CIN8, stronger effect = lower value) 0.997; under setting [6], 1. Also, the normalized growth is, setting by setting: under setting [16], 1.07; (locus YHR087W, strain rtc3, stronger effect = lower value) 0.993; (locus YJL187C, strain SWE1, stronger effect = lower value) 0.989; (locus YJR043C, strain POL32, stronger effect = lower value) 0.986; under setting [17], 0.984; (locus YKL190W, strain CNB1, stronger effect = lower value) 0.994. Moreover, the normalized growth by setting is: (locus YLR039C, strain RIC1, stronger effect = lower value) 0.998; (locus YLR058C, strain SHM2 (second series), stronger effect = lower value) 0.983; (locus YLR085C, strain ARP6, stronger effect = lower value) 1.02; (locus YLR262C, strain YPT6, stronger effect = lower value) 0.997; (locus YML094W, strain GIM5, stronger effect = lower value) 1.01; (locus YMR219W, strain ESC1, stronger effect = lower value) 1.01. Moreover, the normalized growth under setting [14] was 0.986; the normalized growth under setting [8] was 1.03; the normalized growth (locus YNL298W, strain CLA4 (second series), stronger effect = lower value) was 1.03; the normalized growth (locus YNL322C, strain KRE1, stronger effect = lower value) is 1; the normalized growth (locus YNR030W, strain Alg12, stronger effect = lower value) was 0.986; the normalized growth under setting [15] was 0.984. The normalized growth was 0.975 under setting [18] and 1.03 (locus YPR135W, strain CTF4, stronger effect = lower value).
In the case of `CO[C@@]1(NC(=O)CSCC#N)C(=O)N2C(C(=O)O)=C(CSc3nnnn3C)CS[C@@H]21`, the normalized growth was 1.01 under setting [2]; 0.986 under setting [5]; 1 under setting [6]; 1 under setting [17]; 0.995 under setting [9]; 1 under setting [10]. The normalized growth under setting [11] is 1, the normalized growth under setting [12] is 1 and the normalized growth under setting [18] was 1.
